# Experimental data: PubChem BioAssay AID743398 (Broad Institute, 2014)
# About 3,600 (1.2%) of roughly 300,000 compounds were called active. The full list was thinned out, with actives kept by preference. Unmarked numbers belong to inactive results. Rule as the data show it: active = activation above about 30% (passing the limit was not always enough); inconclusive = no clear call, values can overlap the other calls.
# Assay: Wnt/beta-catenin pathway activators, primary screen, cell-based, plate reader, single point (AID 743398);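 also: 0% = neutral control wells and 100% = positive control wells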
# Settings: Wnt/beta-catenin reporter cell assay, activator, at 9.35 µM, stronger effect = higher value
row,SMILES,activation
1,Cc1cccc(N2O[C@H]3C=CC2CCCC3)n1,-7.04%
2,CCOC(=O)N1CCN(C(=O)C[C@H]2C[C@@]3(C(=O)OC)C(=C[C@H](C4CCCC4)O[C@@H]3C)N(Cc3ccccc3)C2=O)CC1,-4.54%
3,COc1cccc(C(NC(C)=O)c2nc(-c3cnc4ccccc4c3)cs2)c1 (stereo not drawn),-0.125%
4,NC(=O)COC(=O)/C=C/c1ccc2ccccc2n1,48.3% (active)
5,CC(C)C[C@H](NC(=O)C1CCC(CNC(=O)[C@@H]2CCCN2C(=O)OC(C)(C)C)CC1)C(=O)O (stereo partly drawn),1.33%
6,O=C(NCCCNC(=O)c1ccccc1Cl)c1cnccn1,-1.92%
7,O=C(c1cc(-c2ccc(O)cc2)on1)N1CCOCC1,19.9%
8,COc1ccc(-c2csc(Nc3cccc(C)n3)n2)cc1OC,50% (active)
9,Nc1ncnc2c1ncn2C1OC(CO)CC1O (stereo not drawn),0.661%
10,CCOC(=O)N1CCC(Nc2c(NCCN3CCN(c4cccc(Cl)c4)CC3)c(=O)c2=O)CC1,-0.679%
11,Cc1[nH]c2ccccc2c1CC(=O)Nc1ccc(Nc2cccnc2)c(-c2cccc(Cl)c2)c1,-2.14%
12,CCOC(=O)[C@]12CCCC=C1N(CCC1=CCCCC1)C(=O)[C@H](CC(=O)NCCCOC)C2,-3.04%
13,COc1ccc(NC(=O)C(c2ccncc2)n2c(=O)c(-c3cc4ccccc4[nH]3)nc3ccccc32)cc1 (stereo not drawn),16.9%
14,CC(C)Nc1ncnc2c1ncn2[C@H]1CN(Cc2ccncc2)C[C@@H](CO)O1,-2.99%
15,CCOC(=O)[C@]12CCCC=C1N(CCC1=CCCCC1)C(=O)[C@H](CC(=O)N1CCN(C(=O)c3ccco3)CC1)C2,-1.88%
16,Cc1ccc2nc(N3CCN(C(=O)c4ccco4)CC3)sc2c1,40% (active)
17,CCn1c(C)cc(=O)cc1-c1ccc(Cl)cc1,2.88%
18,CSc1ccc(CN2CCC2(C)C(=O)NCc2ccccc2Br)cc1 (stereo not drawn),-0.564%
19,CCOc1ccc2cc(C#N)c(SCC(=O)OC)nc2c1,86% (active)
20,C[C@@H]1CN([C@@H](C)CO)C(=O)CCCn2nncc2CO[C@@H]1CN(C)S(=O)(=O)c1ccc(-c2ccccc2)cc1,-3.45%
21,COc1ccc(Nc2nnc(C)c3ccccc23)cc1,1.79%
22,C[C@H](NC(=O)[C@@H]1CCCN1C(=O)[C@@H]1CCCN1C(=O)c1ccccc1)c1ccccc1,-3.41%

row,SMILES,activation
1,Cc1ccc(C(=O)NNC(=O)c2ccc3c(c2)OCCO3)cc1,43.9% (active)
2,CCOC(=O)[C@]12CCCC=C1N(CCC1=CCCCC1)C(=O)[C@H](CC(=O)NCCCCc1ccccc1)C2,-3.03%
3,CCOC(=O)N1CCN(C(=O)C[C@@H]2C[C@@]3(C(=O)OC)CC(C)(C)CC=C3N(Cc3ccco3)C2=O)CC1,0.171%
4,Cc1cc(C)cc(NC(=O)N(C)Cc2ccccc2)c1,46% (active)
5,Cc1cccc(-c2nc3ccc(C(=O)NCCN4CCN(C)CC4)cc3nc2-c2cccc(C)c2)c1,2.48%
6,COc1cc(OC)cc(-c2cc3ccc(F)cc3cn2)c1,42.1% (active)
7,CN1C/C(=C/c2cccs2)C(=O)/C(=C\c2cccs2)C1,5.88%
8,O=[N+]([O-])c1cc(C(F)(F)F)ccc1NN=C1CCCC1,6.33%
9,CCOc1cccc(/C=C/c2ccc3ccccc3n2)c1OC(C)=O,7.85%
10,C[C@H](O)[C@@H]1CN2CCc3ccc(-c4ccc5c(c4)OCO5)cc3[C@@H]2C[C@@H]1N(C)C(=O)C1CCCCC1,23.5%
11,COc1ccc(C(=O)NCc2ccc(Cl)cc2)cc1S(=O)(=O)N1CCCC1,-0.0405%
12,CC(C)CCNC(=O)c1[nH]c(C(F)(F)F)nc1-c1ccccc1,-0.284%
13,O=C1C(Sc2cccc(F)c2)=C[C@@]2(O)CC[C@@H](O)[C@]1(Sc1cccc(F)c1)[C@H]2O,-1.51%
14,O=C(N/N=C/c1ccc([N+](=O)[O-])o1)c1cn(-c2ccccc2)nc1-c1ccc(F)cc1,-0.879%
15,O=C(c1cc(COc2cccc(C(F)(F)F)c2)on1)N1CCSCC1,1.55%
16,O=C(Nc1nnc(C2CC2)s1)c1ccccn1,3.38%
17,Cc1ccc(S(=O)(=O)N2C[C@]3(O)C[C@@H]4C(=O)N(c5ccccc5)C(=O)[C@@H]4C[C@]3(OC(=O)NC3CC3)C2)cc1,-1.31%
18,O=C(CCc1ccc(O)cc1)NN=Cc1cc(Br)ccc1O,-2.84%
19,O=C(O)c1ccc2c(c1)C(=O)N(c1ccc(/C=C/C(=O)c3ccccc3)cc1)C2=O,31.9% (active)
20,O=C(NCc1ccc(F)cc1)c1cc(C2CCCCN2C(=O)c2ccccn2)on1 (stereo not drawn),-0.749%
21,COC(=O)c1ccc2nc(-c3ccc(Cl)cc3)c(Cc3cccc(F)c3)n2c1,11.3%
22,CCC(C)N(C(=O)CSc1ncnc2c1cnn2-c1ccccc1)C1CCS(=O)(=O)C1 (stereo not drawn),0.0855%

row,SMILES,activation
1,O=C(Nc1ccccc1N1CCN(C(=O)c2ccccc2)CC1)c1ccc2c(c1)OCO2,1.55%
2,O=C(NC(=O)N1CCOCC1)c1ccccc1,-2.28%
3,COC(=O)[C@]12CCCCC=C1N(Cc1ccccc1)C(=O)[C@H](CC(=O)NCc1ccc(C)o1)C2,-1.58%
4,Oc1cccc2cc(-c3ccncc3)cnc12,4.6%
5,N#CCCN(C(=O)Nc1ccc(Cl)c(Cl)c1)C1CCCCC1,2.31%
6,O=C(NCCCN1CCOCC1)c1cc(-c2ccccc2F)no1,3.67%
7,Oc1ccc(-n2nnnc2SCc2c(F)cccc2Cl)cc1,-2.71%
8,Cc1ccc(C(=O)c2c(NC(=O)c3ccncc3)sc3c2CCCC3)cc1,38.4% (active)
9,O=C(CSc1nc2ccc([N+](=O)[O-])cc2[nH]1)c1ccc(Cl)cc1,-2.13%
10,CCc1nc2c(OCc3ccc(C(F)(F)F)cc3)cccn2c1N(C)C(=O)CC(C)C,-1.72%
11,O=C(NCCS(=O)(=O)NCc1ccc(Cl)cc1)c1ccccc1,-1.51%
12,c1ccc(CNCc2ccc(CNCc3ccccc3)cc2)cc1,0.235%
13,C=CCNC(=O)c1ccc2c3n(nc2c1)-c1ccc(C)cc1CO3,38.9% (active)
14,Cc1nc(C)c(-c2csc(NCCc3ccccc3)n2)s1,10.9%
15,Cc1ccc(Nc2ncnc3c2cnn3C)c(C)c1,0.858%
16,Cc1[nH]c2ccccc2c1/C=N\NC(=O)Cn1nnc(-c2ccccc2)n1,-3.53%
17,CCc1ccc(C2=CC(=O)CC(C)(C)C2=O)cc1,-1.61%
18,O=C(N/N=C/c1ccco1)c1csc2c1CCCC2,14.7%
19,Cc1csc(NC(=O)C2=COCCO2)n1,5.46%
20,COc1ccc(CCNC(=O)CSc2nc(-c3ccc(OC)c(OC)c3)ccc2C#N)cc1,-3.46%
21,O=C1Nc2ccccc2-n2nnnc2C1N1CCN(c2cccc(C(F)(F)F)n2)CC1 (stereo not drawn),-4.31%
22,COc1ccc(OCc2cc(C(=O)N3CCCC3)no2)c2ccccc12,43% (active)

row,SMILES,activation
1,Cn1c(=NC(=O)C2CC2)sc2cc(F)cc(F)c21,7.6%
2,O=C(Nc1ccc2ccccc2c1[N+](=O)[O-])c1ccccc1,55.8% (active)
3,Cc1cc(C)cc(NC(=O)CSc2ccccc2)c1,-7.62%
4,COc1ccc(NC(=O)C2(C)Cc3c(-c4cccc(NC(C)=O)c4)ccnc3O2)cc1OC (stereo not drawn),-0.993%
5,O=C(Nc1ccc2c(c1)OCCO2)C1CCCC1,-15.2%
6,CCc1nc2c(OCc3ccccc3)cccn2c1N(C)C(=O)c1ccco1,-1.39%
7,COC(=O)c1ccc(SCc2ccccc2)nc1,51.6% (active)
8,Cc1ccn(CCC(=O)N2c3ccccc3CC2C)n1 (stereo not drawn),-0.727%
9,COc1ccc(-c2[nH]ncc2CN(C)Cc2cc(C)[nH]n2)c(F)c1,-0.792%
10,COc1ccc(Nc2ccc3ccccc3c2)cc1,50.4% (active)
11,COC(=O)c1sccc1NN1C(=O)c2ccccc2C1=O,40.2% (active)
12,CCc1nc2c(OCCOc3ccccc3)cccn2c1N(C)C(=O)c1cccs1,-2.69%
13,Cn1c(Cn2nnc3ccccc32)nnc1SCC(=O)c1ccccc1F,85.8% (active)
14,Cc1ccc(NC(=O)Nc2ccccc2)c(Br)c1,50.8% (active)
15,O=C(CSc1nc2ccccc2[nH]1)c1cccs1,58.5% (active)
16,CCCCCCCCN1C(=O)[C@@H](CC(=O)NCCCC)C[C@@]2(C(=O)OC)C1=C[C@H](C(C)(C)C)O[C@@H]2C,-3%
17,COc1ccccc1-c1cc(C(=O)N2CCCCC2)no1,0.293%
18,Cc1ccc([C@H]2N[C@]3(CCCN(Cc4ccccc4)C3=O)[C@H]3C(=O)N(Cc4ccccc4)C(=O)[C@@H]23)cc1,-1.11%
19,CC(C)(C)C1CCC(=O)N2CCC[C@]2(c2ccccc2)C1 (stereo partly drawn),-2.76%
20,Cc1ccc(C)c(CN2CCC(CNC(=O)C3CCCN(c4ncnc5c4nc4n5CCCCC4)C3)CC2)c1 (stereo not drawn),2.22%
21,Cc1ccc(NC(=O)CN(C)CC(=O)Nc2cccc(F)c2)cc1[N+](=O)[O-],-4.16%
22,COc1cccc(/C=C/c2ccc3ccccc3n2)c1OC(C)=O,-2.71%
